Bioassay records: PubChem, National Center for Advancing Translational Sciences (NCATS)
AmpC detergent = qHTS Inhibitors of AmpC Beta-Lactamase (assay with detergent); P00811; Potency, µM (titrated, usually from 114 µM), for inactives: at the top dose activity change, negative = inhibition, hits mostly inhibitors; AmpC hydrolysis of nitrocefin, absorbance 480 nm, 0.01% Triton; AID 485294, 2010; hit rate 0.041% among 370,000;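 note: 0% = no-compound wells and -100% = no-enzyme wells; nearly all actives have a fitted effect of over 25% in size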
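AmpC (5.3 nM in the dispensed reagent) in 20 mM phosphate pH 7.0 with 0.01% (detergent screen) or 0.0001% Triton X-100 was preincubated with compounds for 15 min at room temperature. Nitrocefin was then added from an 800 uM solution, and hydrolysis was followed at 480 nm.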
LmPK inh = qHTS Assay for Inhibitors of Leishmania Mexicana Pyruvate Kinase (LmPK); Q27686; purified LmPK, Kinase-Glo ATP luminescence, 1 h; Potency, µM (highest dose often 57.5 µM), without a hit: at the highest dose activity change, negative = inhibition, hits mostly inhibitors; hit rate 0.37% among 290,000; AID 1721, 2009
Target sequence (Q27686 whole entry, looked up): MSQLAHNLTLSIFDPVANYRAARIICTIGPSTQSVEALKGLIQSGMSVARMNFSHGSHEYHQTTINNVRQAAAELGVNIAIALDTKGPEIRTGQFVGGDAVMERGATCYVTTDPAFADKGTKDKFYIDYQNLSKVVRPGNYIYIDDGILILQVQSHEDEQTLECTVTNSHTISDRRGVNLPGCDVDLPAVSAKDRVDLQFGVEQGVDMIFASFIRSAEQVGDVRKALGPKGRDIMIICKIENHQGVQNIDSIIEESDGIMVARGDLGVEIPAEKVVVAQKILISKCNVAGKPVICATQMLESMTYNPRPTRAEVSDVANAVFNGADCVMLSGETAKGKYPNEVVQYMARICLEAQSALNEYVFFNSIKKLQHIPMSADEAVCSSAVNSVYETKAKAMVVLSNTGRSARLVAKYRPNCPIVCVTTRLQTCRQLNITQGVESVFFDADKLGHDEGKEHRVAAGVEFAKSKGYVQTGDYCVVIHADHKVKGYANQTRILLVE
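Pyruvate kinase activity monitored as ATP production (luciferase luminescence). Conditions: 0.1 nM enzyme, 0.5 mM PEP, 0.1 mM ADP, 1 h, RT; normalized against uninhibited and no-enzyme wells.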
AmpC no deterg = qHTS Inhibitors of AmpC Beta-Lactamase (assay without detergent) | P00811 | AmpC nitrocefin hydrolysis, absorbance 480 nm, 0.0001% Triton | Potency, µM (top dose mostly 57.1 µM), without a hit: at the highest dose activity change, negative = inhibition, most hits filed as inhibitors | hit rate 0.52% among 330,000 | AID 485341, 2010;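 note: plate controls were no compound for no effect and no enzyme for full effect; nearly all actives have a fitted effect of over 20% in size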
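20 mM phosphate pH 7.0 + 0.01% (detergent screen) or 0.0001% Triton X-100; 5.3 nM AmpC reagent; cpd preinc 15 min RT; nitrocefin (800 uM stock) to start; A480 q20 s × 4 min; Activity was normalised to no-enzyme and no-compound control wells.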
AMA1 RON2 block = qHTS for Inhibitors of AMA1-RON; Towards Development of Antimalarial Drug Lead: Primary Screen; Potency, µM (top dose mostly 58.2 µM), without a hit: top-dose activity change, negative = inhibition, hits mostly inhibitors; hit rate 0.2% among 360,000; AlphaScreen AMA1-biotinylated RON2 peptide binding;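 note: 0% = vehicle wells and -100% = peptide control; nearly all actives have a fitted effect of over 45% in size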
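AMA1 (3D7) with his tag at 25 nM final met compounds first, then biotinylated RON2 peptide at 25 nM; detection used donor plus acceptor beads, 10 µg/mL apiece, read by AlphaScreen after 30 min at room temperature.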
FBPA Giardia inh = qHTS Assay for Inhibitors of Fructose-1,6-bisphosphate Aldolase from Giardia Lamblia. purified Giardia FBPA. hit rate 0.71% among 290,000. AID 2451, 2010. A8B2U2. Potency, µM (series often up to 59.6 µM), for the others: at the highest dose activity, negative = inhibition, usual class: inhibitors; note: nearly all actives have a fitted effect of over 55% in size
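Giardia FBPA (40 nM reagent) was preincubated 10 min at RT with compound (up to 57.5 uM final), then substrate plus GAPDH/TPI/NAD/arsenate coupling system with diaphorase/resazurin was added; resorufin fluorescence (525/598 nm) was read after 20 min.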
Numbers without * were called inactive; ? = inconclusive; . = no result shown; [ ] = another dose, or the depositor's remark. Sampled rows, rich in hits. Any-hit rate of the full collection: about 1.3%. Calls come from the whole dose curve; as a rule, active = well fitted curve in the direction sought with a large enough effect; inconclusive = small, poorly fitted or top-dose-only effect, or another doubt; inactive = no such curve, though single readings can be large; an effect the other way counts as inactive or inconclusive. Unless noted, % is set by controls: 0 for no effect and ±100 for the full control effect; potency is the fitted concentration of half-maximal effect.

SMILES | AmpC detergent | LmPK inh | AmpC no deterg | AMA1 RON2 block | FBPA Giardia inh
O=C(NCCO)c1ccc2c3n(nc2c1)-c1ccccc1CO3 | -4% | ? | -22% | 21% | 8%
COc1cc2c(cc1NCc1ccc3c(c1)OCO3)oc1ccccc12 | -13% | 5% | -24% | 32µM* | -1%
Cc1ccc(NC(=S)N/N=C2\CCCCC2C)cc1 (configuration not stated) | -2% | 0% | -27% | 24% | -16%
Cc1cc(C)c(N2C(=O)CC(Sc3ccccc3N)C2=O)c(C)c1 (configuration not stated) | . | . | . | 0% | .
COC1=NS(=O)(=O)c2ccccc21 | -8% | -6% | -15% | 12% | 2%
COc1ccc(C=NCCc2ccc(OC)c(OC)c2)cc1OC | . | . | . | -1% | .
CCN1CCc2c(sc(N)c2C#N)C1 | ? | -3% | -24% | -3% | ?
CC1(C)CC=CC(COC(=O)c2ccccc2C(=O)O)C1 (configuration not stated) | . | . | . | -4% | .
Cc1cccc(CSc2nc3ccncc3n2CC(=O)Nc2ccc(C)c(C)c2)c1 | -13% | 0% | 3.2µM* | . | 6%
O=S1(=O)CC(N2CCN(Cc3ccccc3F)CC2)CN1Cc1cn(Cc2cccc(Cl)c2)nn1 (configuration not stated) | . | . | . | 3% | .
CC(=O)c1cccc(Nc2ncnc3c2cnn3-c2cccc(Cl)c2)c1 | 6% | . | . | . | .
CCC1=C(NCc2ccccc2)COC1=O | . | . | . | 0% | .
N#CCC(=O)Nc1ccc(C(=O)OCC(=O)Nc2ccc3ccccc3c2)cc1 | 4% | . | 20µM* | 18% | .
Cc1cc2nc(-c3ccco3)cc(C(F)(F)F)n2n1 | 15% | 5% | 10µM* | -1% | -2%
CC[C@H](C)[C@@H](NC(=O)O[C@@H]1C(=O)c2cc(Br)ccc2O[C@H]1c1ccc2c(c1)OCO2)C(=O)OC | -8% | 4% | 35µM* | . | 1%
CCOc1ccc(/C=N/NC(=O)c2c(-c3ccccc3)noc2C)cc1 | -12% | 4% | -22% | 34% | 4%
COc1ccc(CCNC(=S)NC(=O)c2ccccc2)cc1C | -6% | 3% | 11µM* | 37% | -11%
CCOC(=O)[C@]12CCCC=C1N(Cc1ccco1)C(=O)[C@H](CC(=O)N1CCSCC1)C2 | . | . | . | -5% | .
COC(=O)c1sc(NC(=O)c2cc(-c3ccccc3)nc3ccccc23)c(C#N)c1C | 56µM* | 2% | -45% | 1% | 1.4µM*
O=C(c1ccc(NC(=O)C2(c3ccccc3)CCCC2)cc1)N1CCOCC1 | 10% | 5% | 86% | -14% | 0%
COC1=C(OC)C(=O)C(CCCCCCCCCCO)=C(C)C1=O | 5% | 15% | 132% | . | 4.5µM*
Cc1cccc(C)c1NC(=O)C(NS(=O)(=O)c1ccc2c(c1)CCC(=O)N2)c1ccccc1 (configuration not stated) | 6% | . | . | . | .
CNc1cccc2c1C(=O)c1ccccc1C2=O | -9% | -13% | -23% | 4µM* | -28%
CC1(C)C2CC=C(/C=N/NC(=O)c3ccccc3O)C1C2 (configuration not stated) | -10% | -1% | 11µM* | ? | -1%
Cc1ccc2c(c1)-c1c(cnn1CC(=O)NC(C)CCc1ccco1)CO2 (configuration not stated) | ? | 0% | 11% | -3% | -1%
SMILES | AmpC detergent | LmPK inh | AmpC no deterg | AMA1 RON2 block | FBPA Giardia inh
O=[N+]([O-])c1ccc(N=Nc2c(Cl)cc(O)cc2Cl)cc1 | -5% | 22µM* | -32% | ? | 1%
COc1ccc(C(=O)c2ccc(O)cc2)c(O)c1O | . | . | . | . | 22µM*
CC(=O)Nc1ccc(SCC(CC(C)C)N2CCN(CCc3ccccc3)CCC2=O)cc1 (configuration not stated) | . | . | . | . | -3%
N=C1C(c2nc3ccccc3s2)=C(O)CN1NC(=O)c1ccccc1[N+](=O)[O-] | 0% | 1% | -4%[2.29 µM] | 0% | 2%
CC1(C)Cc2c(cnn2-c2ccc(F)cc2)C(NC(=O)C2=CC(=O)CC(C)(C)O2)C1 (configuration not stated) | . | . | . | -9% | .
CN1c2ccc([N+](=O)[O-])cc2N(C)C1(C)c1ccccc1 (configuration not stated) | 1% | -6% | -39% | 13µM* | -11%
CN1C2CC(OC(=O)C(CO)c3ccccc3)C[C@@H]1[C@H]1OC21 (some centres not stated) | . | . | . | . | 2%
COc1cc(OC)cc(-c2n[nH]c(=S)n2-c2ccc3c(c2)OCO3)c1 | ? | 5µM* | -36% | 53% | 13%
CCCC1=NN(c2ccc([N+](=O)[O-])cc2)C(=O)/C1=C/N(C)C | 0% | -23% | -29% | 7% | -8%
CCN1CCC(N2CCN(c3ccc(Cl)cc3)CC2)CC1 | -18% | -4% | -9% | 2% | -6%
Cc1cccc(/C(N)=N/OC(=O)c2cccs2)c1 | 4% | 13µM* | -23% | 7% | -6%
Cn1c(=O)c2c(-c3ccc(C(C)(C)C)cc3)n(N3CCOCC3)cc2n(C)c1=O | 35µM* | -4% | -10% | 2% | 5%
Cc1cc(C(=O)NCc2ccccc2)c2c(C)nn(-c3cccc(Cl)c3C)c2n1 | 10% | . | . | . | .
OCC[n+]1c2ccccc2nc2ccc(N3CCOCC3)cc21 | -7% | 16µM* | -1% | ? | ?
N#Cc1ccccc1NC(=O)COC(=O)c1cccs1 | . | . | -20% | 7% | .
COc1cc(-n2c(=S)[nH]c3ccccc3c2=O)c(Cl)cc1Cl | -1% | 2% | -38% | -9% | -6%
COc1ccc(O)c(C(=O)c2coc(=N)c(C(=O)Nc3ccc(SC(F)F)cc3)c2)c1 | 5% | -3%[11.5 µM] | 14µM* | -23% | -9%
CCc1ccccc1-n1c(SCC(=O)NC)nnc1-c1ccco1 | ? | 0% | -4% | -7% | -4%
COc1cccc2c(=O)n(CC(=O)Nc3ccccc3)ccc12 | -11% | -1% | 50µM* | -4% | 2%
CCCCN(CCCC)CCn1cnc2c([nH]c3ccc(OC)cc32)c1=O | ? | -1% | 20µM* | -2% | -1%
O=C(CSc1nc(C2CC2)nc2ccccc12)N1c2ccccc2Sc2ccccc21 | -2% | 5% | 0.32µM* | 1% | 1%
COc1ccc2c(c1OC)C(=O)OC2Nc1nc(-c2cc3ccccc3oc2=O)cs1 (configuration not stated) | -5% | 22µM* | -24% | 1% | 2%
CCOC(=O)N1CCN(S(=O)(=O)N2CCCC(C(=O)NCCc3ccc(C)cc3)C2)CC1 (configuration not stated) | -15% | 2% | 83% | -11% | 23%
Cc1ccccc1NC(=O)CSc1nc(N)c2c3c(sc2n1)CSC(C)(C)C3 | ? | -2% | 16µM* | -15% | 1%
CC(C)(C)[C@H]1COC(=O)CC/C=C\C[C@@H](CC(=O)N(CCO)Cc2ccccc2)C(=O)N1 | . | . | -2% | 3% | .
